Laboratory results published in PubChem BioAssay (NCI).
About 83,000 compounds went through this panel and 20% of them were active in at least one assay; those are over-represented in the sample as a whole.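 Values shown are percent growth following 48 h exposure of cells in 96-well plates to a single concentration of compound; below 10 was considered active.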 Values without a mark were called inactive. Activity calls are given as the source filed them.

Test system: MCF7 breast
Test: NCI-60 one-dose screen, 48 h (100 = growth as untreated, 0 = no growth, -100 = all killed)
Settings: 10 µM unless noted
Description: Growth inhibition of the MCF7 human tumor cell line is measured as a screen for anti-cancer activity. Cells are grown in 96 well plates and exposed to the test compound for 48 hours. Compounds are tested at a single concentration, which is 10^-5 M for most compounds. The reported endpoint is percent growth (GI% or GIPRCNT), where numbers from 0 - 100% represent growth inhibition, and numbers from -100% - 0 represent cell death. For example, a value of 40 represents 60% growth inhibition. A value of 0 means no net growth occurred over the course of the experiment. A value of -40 indicates 40% of cells at the beginning of the experiment died by the end of the experiment. A value of -100 means all cells are dead at the end of the experiment.
NCI-60 Human Tumor Cell Lines Screen was performed using the standard one-dose NCI protocol, which is described in more detail at https://dtp.cancer.gov/discovery_development/nci-60/default.htm.
Compounds with GIPRCNT values below 10 were considered active. Activity score was based on GIPRCNT using the following formula: […]
Score is 0 for GIPRCNT values of 100 or above, 50 for GIPRCNT values of 0, and 100 for GIPRCNT values of -100.

| SMILES | growth |
| --- | --- |
| COc1ccc2nc3cc(Cl)ccc3c(Nc3ccc(O)cc3)c2c1 | 24.6% |
| Cc1cnc([C@]23CC[C@@H](C)[C@H](C)[C@H]2C2=CC[C@@H]4[C@@]5(C)Cc6c([nH]c7ccccc67)C(C)(C)[C@@H]5CC[C@@]4(C)[C@]2(C)CC3)o1 | 46.8% [100 µM] |
| O=[N+]([O-])c1cc(CCl)ccc1OCCBr | 89.7% |
| O=C(CSc1nccc(Nc2ccc(S(=O)(=O)Nc3ccccn3)cc2)n1)c1ccc(Cl)cc1 | 91.4% |
| CCOC(=O)c1nn(C2CCCCO2)c2ccc(NS(=O)(=O)c3ccc(C)cc3)cc12 (stereo not given) | 93.1% |
| C=CC1=C(C)C2=NC1=CC1=NC(=CC3=C(C)C4=C(O)C(C(=O)O)C(=C5NC(=C2)C(C)C5CCC(=O)O)C4=N3)C(CC)=C1C (stereo not given) | 113% |
| Cc1ccc(-c2cc(-c3ccc(C)cc3)nc(NCCNc3ccnc4cc(Cl)ccc34)n2)cc1 | -77.3% (active) |
| O=C(CCNCc1ccccc1)c1ccccc1 | 102% |
| CC1Cc2c(ncnc2-n2cnc3ccccc32)N(C)c2ccccc21 (stereo not given) | 18.2% |
| CCN(CC)c1ccc(/C=C/c2ccc3cc(C)ccc3[n+]2CC)cc1 | 3.46% (active) |
| O=C(O)CSCc1nnc2n(Cc3ccccc3)c(=O)c3c4c(sc3n12)CCCC4 | 110% |
| O=C(Oc1ccc(Cl)cc1[N+](=O)[O-])Oc1ccc(Cl)cc1[N+](=O)[O-] | 103% |
| O=C1/C(=C\c2cccn2Cc2ccccc2)c2ccccc2N1c1c(Cl)cccc1Cl | 6.23% (active) |
| COc1cc(C)cc2oc3oc(=O)c(-c4nc5ccccc5s4)cc3c(=O)c12 | 84.7% |
| Cc1cc(C)c(O)c(CNCCCCCCNCc2cc(C)cc(C)c2O)c1 | -81.4% (active) |
| Cc1ccc(N)c(O)c1 | 83.5% |
| C#C[C@]1(O)CC[C@H]2[C@@H]3CC=C4c5nc(Nc6ncccn6)sc5CC[C@]4(C)[C@H]3CC[C@@]21C | 59.7% |
| Nc1ccc(Cl)c([N+](=O)[O-])c1 | 101% |
| COc1ccc2c(c1)c(-c1noc(-c3cn(C)c4ncc(F)cc34)n1)cn2C | 54.6% |
| CS(=O)(=O)c1cccnn1 | 94% |

| SMILES | growth |
| --- | --- |
| C1=C[C@H]2O[C@@H]1c1ccc3[nH]ccc3c12 | 96.1% |
| Nc1cc(N)c(N=Nc2ccc(S(=O)(=O)O)cc2)cc1N=Nc1ccc(-c2ccc(N=Nc3ccc(O)c(C(=O)O)c3)cc2)cc1 | 95.5% |
| CN(C)C(=S)Sc1ccc([N+](=O)[O-])cc1[N+](=O)[O-] | 0.536% (active) |
| COc1ccc2c(c1)C(C)Cc1c(ncnc1-n1cnc3ccccc31)N2C (stereo not given) | 18.6% |
| COc1ccc(/C=C(/C(=O)c2ccc(Cl)cc2)C(=O)C(F)(F)F)cc1 | 77.2% |
| O=C(N[C@@H]1CCCc2ccccc21)[C@H](CCC(=O)N1CCN(C2CCCCC2)CC1)N1C(=O)[C@@H](N2C(=O)OC[C@@H]2c2ccccc2)[C@H]1/C=C/c1ccccc1 | 16.5% |
| C=CCCC1(C)NC(=O)NC1=O (stereo not given) | 92.4% |
| O=C1Nc2ccccc2/C1=C/C(=O)c1ccc(N2CCOCC2)cc1 | 79.5% |
| c1cc2ccc3cc2cc1CNCCN1CCNCc2ccc4ccc(cc4c2)CNCCN(CCNC3)CCNCc2ccc3ccc(cc3c2)CNCC1 | -5.39% (active) |
| CCc1ccc(C2=C/C(=C/c3ccccc3)C(=O)N2CCc2ccc(S(N)(=O)=O)cc2)cc1 | 96.3% |
| C[C@H]1[C@H](C)CC[C@]2(COC(=O)CCC(=O)O)CC[C@]3(C)C(=CC[C@@H]4[C@@]5(C)CCCNC(C)(C)[C@@H]5CC[C@]43C)[C@H]12 | 54.9% [100 µM] |
| COc1cc(NN=C(c2ccc(O)cc2)c2ccc(O)cc2)c([N+](=O)[O-])cc1[N+](=O)[O-] | 1.9% (active) |
| C=C(C)[C@@H]1CC[C@]2(C(=O)OC)CC[C@]3(C)[C@H](CC[C@@H]4[C@@](C)(CCc5nn[nH]n5)[C@H](C(=C)C)CC[C@]43C)[C@@H]12 | 5.06% [100 µM] (active) |
| Cc1ccc(-c2cn(C/C=C3\C=CN(S(=O)(=O)c4ccccc4)CC3)nn2)cc1 | 90.3% |
| O=[N+]([O-])c1cc([N+](=O)[O-])c(C(F)(F)F)cc1NN=C(c1ccc(O)cc1)c1ccc(O)cc1 | -10.1% (active) |
| CCOC(=O)COc1c(C)cc(SSc2cc(C)c(OCC(=O)OCC)c(C)c2)cc1C | 92.6% |
| CCCCCCSc1ncnc2nc[nH]c12 | 94.6% |
| CC(=O)O.CC(=O)O.O.[Fe] | 111% |
| Nc1nc(SCc2cccc([N+](=O)[O-])c2)c2[nH]cnc2n1 | 88% |
| O=C(NCCO)c1cccnc1 | 98.5% |
